{"source": "PubChem BioAssay (EPA / NIEHS)", "note": "Inconclusive results are not listed. The source made the active and inactive calls. Rule for the calls: active = hit-call score of the fitted dose curve at least 0.9, where 1 is the maximum; inconclusive = response in the unintended direction; inactive = score below 0.9.", "data": [{"biological_target": "human Tyrosine Protein Kinase Receptor Tie-2 (Tie2), TEK (gene 7010) (UniProt Q02763)", "sequence (Q02763 whole entry, looked up)": "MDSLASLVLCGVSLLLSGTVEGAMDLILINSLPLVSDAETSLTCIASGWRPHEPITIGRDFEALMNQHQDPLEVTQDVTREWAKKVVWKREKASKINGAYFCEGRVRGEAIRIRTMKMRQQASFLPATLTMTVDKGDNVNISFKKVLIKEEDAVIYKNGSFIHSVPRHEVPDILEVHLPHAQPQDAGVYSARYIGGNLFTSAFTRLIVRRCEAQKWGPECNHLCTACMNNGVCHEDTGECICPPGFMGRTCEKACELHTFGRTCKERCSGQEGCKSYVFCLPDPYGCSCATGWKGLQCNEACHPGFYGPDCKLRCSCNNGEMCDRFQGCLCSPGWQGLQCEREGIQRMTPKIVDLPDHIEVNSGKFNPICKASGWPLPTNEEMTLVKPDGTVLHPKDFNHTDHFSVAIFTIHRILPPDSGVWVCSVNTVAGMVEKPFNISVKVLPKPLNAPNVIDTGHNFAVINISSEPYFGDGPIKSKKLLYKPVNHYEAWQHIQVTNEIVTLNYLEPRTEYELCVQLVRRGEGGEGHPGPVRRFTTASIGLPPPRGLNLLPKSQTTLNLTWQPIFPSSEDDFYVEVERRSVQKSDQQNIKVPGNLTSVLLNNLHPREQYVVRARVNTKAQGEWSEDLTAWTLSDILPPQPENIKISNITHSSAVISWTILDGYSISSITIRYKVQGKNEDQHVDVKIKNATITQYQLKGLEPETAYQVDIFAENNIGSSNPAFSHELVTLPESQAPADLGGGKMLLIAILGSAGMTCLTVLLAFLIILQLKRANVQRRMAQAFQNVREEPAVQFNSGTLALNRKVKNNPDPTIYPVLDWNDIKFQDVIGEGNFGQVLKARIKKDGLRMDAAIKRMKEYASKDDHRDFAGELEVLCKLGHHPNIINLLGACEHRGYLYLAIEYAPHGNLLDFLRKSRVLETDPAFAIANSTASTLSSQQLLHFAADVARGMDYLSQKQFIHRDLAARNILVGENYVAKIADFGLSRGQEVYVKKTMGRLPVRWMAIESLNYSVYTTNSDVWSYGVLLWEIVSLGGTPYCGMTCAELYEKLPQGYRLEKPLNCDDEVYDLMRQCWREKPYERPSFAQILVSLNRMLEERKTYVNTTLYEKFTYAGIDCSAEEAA", "experiment": "NVS_ENZ_hTie2: NovaScreen (NVS) Enzymatic Assay for human Tyrosine Protein Kinase Receptor Tie-2 (Tie2) (AID 2283225)", "how_it_was_run": "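Substrate and product were separated by mobility shift and detected by fluorescence after a 1-hour reaction with recombinant Tie2. Chemicals passing a 25 uM single-point screen were titrated to a maximum of 50 uM. Results were normalized to DMSO baseline.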", "values": [{"smiles": "CC(C)C1(C)N=C(c2ncccc2C(=O)O)NC1=O", "note": "(configuration not stated)", "outcome": "inactive"}, {"smiles": "Nc1c(Cl)c(Cl)nc(C(=O)O)c1Cl", "outcome": "inactive"}, {"smiles": "Nc1cnn(-c2ccccc2)c(=O)c1Cl", "outcome": "inactive"}, {"smiles": "OC(c1ccc(Cl)cc1)(c1ccc(Cl)cc1)C(Cl)(Cl)Cl", "outcome": "inactive"}, {"smiles": "CC1(C)C(C=C(Cl)Cl)C1C(=O)OC(C#N)c1cccc(Oc2ccccc2)c1", "note": "(configuration not stated)", "outcome": "inactive"}]}, {"biological_target": "rabbit Imidazoline 2 Central (I2C), CKB (gene 100009085) (UniProt P00567)", "sequence (P00567 whole entry, looked up)": "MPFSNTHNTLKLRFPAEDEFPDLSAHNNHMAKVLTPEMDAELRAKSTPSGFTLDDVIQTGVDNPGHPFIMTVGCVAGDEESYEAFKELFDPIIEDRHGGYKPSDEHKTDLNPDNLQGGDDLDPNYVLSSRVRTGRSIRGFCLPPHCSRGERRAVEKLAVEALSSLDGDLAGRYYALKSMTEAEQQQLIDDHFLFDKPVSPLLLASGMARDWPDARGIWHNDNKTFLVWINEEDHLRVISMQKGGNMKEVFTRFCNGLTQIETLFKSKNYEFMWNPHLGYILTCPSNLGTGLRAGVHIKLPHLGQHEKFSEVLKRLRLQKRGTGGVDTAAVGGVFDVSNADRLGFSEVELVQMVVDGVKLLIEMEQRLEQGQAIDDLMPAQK", "experiment": "NVS_ENZ_rabI2C: NovaScreen (NVS) Enzymatic Assay for rabbit Imidazoline 2 Central (I2C) (AID 2283228)", "how_it_was_run": "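Rabbit brain membranes, cell-free; readout by filter-based scintillation counting 1.5 hours after dosing, loss of signal vs DMSO. Initial duplicate test at 25 uM, then concentration-response with 50 uM top concentration.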", "values": [{"smiles": "CCN(CC)C(=O)C(C)Oc1cccc2ccccc12", "note": "(configuration not stated)", "outcome": "inactive"}, {"smiles": "Cn1c(-c2ccccc2)cc(-c2ccccc2)[n+]1C", "AC50": "12 µM (active)"}, {"smiles": "CCCN(CC)CC1COC2(CCC(C(C)(C)C)CC2)O1", "note": "(configuration not stated)", "AC50": "13 µM (active)"}, {"smiles": "Cc1ccc(N=CN(C)C=Nc2ccc(C)cc2C)c(C)c1", "AC50": "1.21 µM (active)"}]}, {"biological_target": "rat Adenylate Cyclase, Forskolin Stimulated, Adcy5 (gene 64532) (UniProt Q04400)", "sequence (Q04400 whole entry, looked up)": "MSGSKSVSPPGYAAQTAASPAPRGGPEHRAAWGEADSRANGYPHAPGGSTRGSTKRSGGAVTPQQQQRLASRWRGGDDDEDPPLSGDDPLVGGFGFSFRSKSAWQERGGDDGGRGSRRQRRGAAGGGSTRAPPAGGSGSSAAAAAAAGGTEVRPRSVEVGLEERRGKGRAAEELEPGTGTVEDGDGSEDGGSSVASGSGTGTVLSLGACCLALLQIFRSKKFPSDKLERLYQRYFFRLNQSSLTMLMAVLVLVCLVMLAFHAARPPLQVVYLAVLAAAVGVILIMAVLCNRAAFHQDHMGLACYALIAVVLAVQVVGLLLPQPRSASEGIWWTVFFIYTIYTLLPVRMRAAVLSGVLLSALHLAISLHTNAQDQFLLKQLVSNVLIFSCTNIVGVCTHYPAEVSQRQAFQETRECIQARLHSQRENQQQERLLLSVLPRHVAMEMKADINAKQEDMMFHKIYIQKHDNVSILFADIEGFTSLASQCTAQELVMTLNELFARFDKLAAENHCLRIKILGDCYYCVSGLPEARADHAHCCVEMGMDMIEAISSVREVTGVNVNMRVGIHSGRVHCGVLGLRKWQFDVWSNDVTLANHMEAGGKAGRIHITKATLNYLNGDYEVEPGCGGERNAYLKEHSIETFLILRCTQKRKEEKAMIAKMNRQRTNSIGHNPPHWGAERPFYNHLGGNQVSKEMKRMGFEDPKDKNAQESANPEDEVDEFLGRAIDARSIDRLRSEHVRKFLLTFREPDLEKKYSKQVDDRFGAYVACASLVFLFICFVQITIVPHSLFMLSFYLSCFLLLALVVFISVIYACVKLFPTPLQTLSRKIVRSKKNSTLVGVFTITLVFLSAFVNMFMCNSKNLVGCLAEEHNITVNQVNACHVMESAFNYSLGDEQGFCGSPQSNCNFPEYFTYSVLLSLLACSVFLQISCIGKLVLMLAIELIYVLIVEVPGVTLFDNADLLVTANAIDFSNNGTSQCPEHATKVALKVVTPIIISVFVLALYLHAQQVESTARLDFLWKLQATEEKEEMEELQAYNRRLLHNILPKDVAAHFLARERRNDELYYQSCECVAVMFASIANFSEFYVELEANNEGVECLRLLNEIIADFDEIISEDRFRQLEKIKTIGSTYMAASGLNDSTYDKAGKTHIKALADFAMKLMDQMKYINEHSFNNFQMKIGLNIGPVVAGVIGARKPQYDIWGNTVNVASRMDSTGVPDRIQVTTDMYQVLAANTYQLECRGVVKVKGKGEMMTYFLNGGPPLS", "experiment": "NVS_ENZ_rACFSKBinding: NovaScreen (NVS) Enzymatic Assay for rat Adenylate Cyclase, Forskolin Stimulated (AID 2283232)", "how_it_was_run": "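Chemicals were first tested at 25 uM in duplicate, then hits run as concentration series with top concentration 50 uM. Enzyme source was rat forebrain membranes; radiometric filter read-out after 1 h, referenced to DMSO.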", "values": [{"smiles": "COP(=S)(OC)SCn1nnc2ccccc2c1=O", "outcome": "inactive"}, {"smiles": "CO/N=C(/C1=NOCCO1)c1ccccc1Oc1ncnc(Oc2ccccc2Cl)c1F", "outcome": "inactive"}, {"smiles": "O=C1C2CC=CCC2C(=O)N1SC(Cl)(Cl)Cl", "note": "(configuration not stated)", "outcome": "inactive"}]}, {"biological_target": "rat Acetylcholinesterase (AChE), Ache (gene 83817) (UniProt P37136)", "experiment": "NVS_ENZ_rAChE: NovaScreen (NVS) Enzymatic Assay for rat Acetylcholinesterase (AChE) (AID 2283233)", "how_it_was_run": "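Compounds first screened at 25 uM in duplicate, then those passing threshold tested in concentration series up to 50 uM, against AChE from rat brain membranes. Enzyme activity read by absorbance at 0.33 h; inhibition scored versus DMSO.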", "values": [{"smiles": "N#CN=C1SCCN1Cc1ccc(Cl)nc1", "AC50": "16.6 µM (active)"}, {"smiles": "CC(C)N1C(=O)N(c2ccccc2)CSC1=NC(C)(C)C", "outcome": "inactive"}, {"smiles": "O=c1n(Cl)c(=O)n(Cl)c(=O)n1Cl", "outcome": "inactive"}, {"smiles": "CCNC(=O)NC(=O)C(C#N)=NOC", "outcome": "inactive"}, {"smiles": "CNC(=O)Oc1cccc2ccccc12", "AC50": "6.15 µM (active)"}, {"smiles": "COP(=S)(OC)SCn1nnc2ccccc2c1=O", "outcome": "inactive"}, {"smiles": "CCOP(=O)(OCC)Oc1nc(Cl)c(Cl)cc1Cl", "AC50": "0.488 µM (active)"}, {"smiles": "Nc1c(Cl)c(Cl)nc(C(=O)O)c1Cl", "outcome": "inactive"}]}, {"biological_target": "rat Constitutive Nitric Oxide Synthase (CNOS), Nos1 (gene 24598) (UniProt P29476)", "sequence (P29476 whole entry, looked up)": "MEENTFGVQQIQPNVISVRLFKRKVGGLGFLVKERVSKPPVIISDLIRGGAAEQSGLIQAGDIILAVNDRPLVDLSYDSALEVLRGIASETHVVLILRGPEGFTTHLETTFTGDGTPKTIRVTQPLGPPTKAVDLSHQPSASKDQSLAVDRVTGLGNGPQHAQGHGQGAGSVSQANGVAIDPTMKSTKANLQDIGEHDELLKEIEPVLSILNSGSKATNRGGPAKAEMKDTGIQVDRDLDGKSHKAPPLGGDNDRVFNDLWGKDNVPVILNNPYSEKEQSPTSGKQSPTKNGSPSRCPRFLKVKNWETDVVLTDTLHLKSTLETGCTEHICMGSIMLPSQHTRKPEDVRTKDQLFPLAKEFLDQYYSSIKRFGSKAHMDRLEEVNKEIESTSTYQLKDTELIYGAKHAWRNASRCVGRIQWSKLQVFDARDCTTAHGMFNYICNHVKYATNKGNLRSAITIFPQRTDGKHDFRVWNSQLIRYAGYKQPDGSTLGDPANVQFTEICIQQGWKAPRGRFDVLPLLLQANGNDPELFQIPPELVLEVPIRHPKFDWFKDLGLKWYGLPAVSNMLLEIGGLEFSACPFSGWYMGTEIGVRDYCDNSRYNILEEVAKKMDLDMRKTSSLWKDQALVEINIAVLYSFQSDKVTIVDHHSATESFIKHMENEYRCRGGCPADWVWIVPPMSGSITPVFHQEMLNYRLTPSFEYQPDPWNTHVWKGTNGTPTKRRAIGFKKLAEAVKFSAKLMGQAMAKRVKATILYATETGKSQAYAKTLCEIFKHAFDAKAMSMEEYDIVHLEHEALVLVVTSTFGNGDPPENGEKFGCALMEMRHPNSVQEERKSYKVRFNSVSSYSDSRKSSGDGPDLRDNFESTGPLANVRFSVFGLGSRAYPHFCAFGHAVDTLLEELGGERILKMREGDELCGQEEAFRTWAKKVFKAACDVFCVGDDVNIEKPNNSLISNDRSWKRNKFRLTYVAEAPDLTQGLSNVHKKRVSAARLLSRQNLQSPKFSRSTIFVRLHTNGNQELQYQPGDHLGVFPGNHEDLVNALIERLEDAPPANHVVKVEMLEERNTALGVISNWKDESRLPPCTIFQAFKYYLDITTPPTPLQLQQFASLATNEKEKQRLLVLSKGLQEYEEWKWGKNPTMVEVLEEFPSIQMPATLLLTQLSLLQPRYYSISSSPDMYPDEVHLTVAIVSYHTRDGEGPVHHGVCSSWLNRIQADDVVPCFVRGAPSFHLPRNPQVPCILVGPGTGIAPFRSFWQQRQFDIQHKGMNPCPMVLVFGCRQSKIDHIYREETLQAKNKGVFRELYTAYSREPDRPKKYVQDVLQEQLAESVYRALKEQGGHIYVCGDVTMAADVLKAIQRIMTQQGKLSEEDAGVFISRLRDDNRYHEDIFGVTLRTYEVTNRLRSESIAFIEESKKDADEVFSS", "experiment": "NVS_ENZ_rCNOS: NovaScreen (NVS) Enzymatic Assay for rat Constitutive Nitric Oxide Synthase (CNOS) (AID 2283236)", "how_it_was_run": "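Single 25 uM duplicate screen, then concentration series to 50 uM for chemicals meeting threshold. Rat brain membrane-derived CNOS activity detected radiometrically by filtration and scintillation counting, 1 h after compound addition; DMSO as baseline.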", "values": [{"smiles": "CS(=O)(=O)c1ccc(C(=O)C2C(=O)CCCC2=O)c([N+](=O)[O-])c1", "outcome": "inactive"}, {"smiles": "CCNC(=O)NC(=O)C(C#N)=NOC", "AC50": "9.03 µM (active)"}, {"smiles": "COP(=S)(OC)SCn1nnc2ccccc2c1=O", "outcome": "inactive"}]}, {"biological_target": "rat Monoamine Oxidase, MAO-B, Peripheral (MAOBP), Maob (gene 25750) (UniProt P19643)", "sequence (P19643 whole entry, looked up)": "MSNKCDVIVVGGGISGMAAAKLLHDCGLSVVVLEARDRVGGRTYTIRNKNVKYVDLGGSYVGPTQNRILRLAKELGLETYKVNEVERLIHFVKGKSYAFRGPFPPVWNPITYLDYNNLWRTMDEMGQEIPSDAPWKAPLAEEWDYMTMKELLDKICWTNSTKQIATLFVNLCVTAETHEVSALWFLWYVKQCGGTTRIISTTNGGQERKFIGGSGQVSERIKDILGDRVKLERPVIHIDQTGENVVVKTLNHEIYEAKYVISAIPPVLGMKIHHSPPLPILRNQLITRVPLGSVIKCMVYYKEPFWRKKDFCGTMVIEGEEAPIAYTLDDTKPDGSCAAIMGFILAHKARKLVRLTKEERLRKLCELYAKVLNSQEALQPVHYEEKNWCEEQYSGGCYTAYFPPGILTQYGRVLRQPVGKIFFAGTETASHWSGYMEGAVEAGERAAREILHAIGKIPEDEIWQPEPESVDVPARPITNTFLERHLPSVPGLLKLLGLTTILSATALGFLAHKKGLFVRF", "experiment": "NVS_ENZ_rMAOBP: NovaScreen (NVS) Enzymatic Assay for rat Monoamine Oxidase, MAO-B, Peripheral (MAOBP) (AID 2283242)", "experimental": "NVS_ENZ_rMAOBP is a biochemical, single-readout assay that uses extracted gene-proteins from Rat brain in a tissue-based cell-free assay. Measurements were taken 1.17 hours after chemical dosing in a 96-well plate.NVS_ENZ_rMAOBP is one of one assay component(s) measured or calculated from the NVS_ENZ_rMAOBP assay. It is designed to make measurements of enzyme activity, a form of enzyme reporter, as detected with scintillation counting signals by Lysate-based radiodetection technology.Data from the assay component NVS_ENZ_rMAOBP was analyzed into 1 assay endpoint. This assay endpoint, NVS_ENZ_rMAOBP, was analyzed in the positive analysis fitting direction relative to DMSO as the negative control and baseline of activity. Using a type of enzyme reporter, loss-of-signal activity can be used to understand changes in the enzymatic activity as they relate to the gene Maob. Furthermore, this assay endpoint can be referred to as a primary readout, because this assay has produced multiple assay endpoints where this one serves a enzymatic activity function. To generalize the intended target to other relatable targets, this assay endpoint is annotated to the oxidoreductase intended target family, where the subfamily is monoamine oxidase.\nBinding assays used specific radioligands (tritiated, iodinated) with non-radioactive competitive displacement ligands in agonist or antagonist protocols (as indicated) and various reference compounds and inhibitors to titrate specific binding to receptors and transporters. Most enzyme assays (CYPs, kinases, phosphatases, proteases, HDACs) used recombinant protein and specific substrates (fluorescence mostly, some colorimetric and radioactive) and inhibitors, followed by a biochemical separation of substrate and product. All assays for the biochemical HTS were initially run in duplicate at a single concentration (10 uM for CYP450 assays and 25 uM for all others). Assay-chemical combinations meeting a pre-defined threshold (e.g., 30% inhibition and other criteria defined below) were then run in singleton concentration-response format with maximum concentration of 20 uM for CYPs and 50 uM for all others. Each assay was run with positive and negative controls, and concurrent controls on every plate. The follow-up (secondary) screen tested active chemical-pairs in concentration series, as well as a few additional assays not tested in the primary screen, some selected negative inactives, and several cases re-run in the concentration series for confirmatory purposes.", "values": [{"smiles": "CC(C)N1C(=O)N(c2ccccc2)CSC1=NC(C)(C)C", "outcome": "inactive"}, {"smiles": "CNC(=O)Oc1cccc2ccccc12", "AC50": "25 µM (active)"}, {"smiles": "COP(=S)(OC)SCn1nnc2ccccc2c1=O", "outcome": "inactive"}, {"smiles": "CCCN(CC)CC1COC2(CCC(C(C)(C)C)CC2)O1", "note": "(configuration not stated)", "outcome": "inactive"}]}]}
